# Measured values taken from the supplement of paper PMC6897291.
# Key:
# [1] = tested on: U-2932; assay: growth inhibition by drug alone (1 - RLU/untreated control) (fraction); higher = stronger inhibition; conditions: 177Lu-lilotomab satetraxetan 0 ug/ml
# How it was run: (§1)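 With or without 18 h pretreatment by a radiolabelled anti-CD37 antibody conjugate (~600 MBq/mg; 0.5 µg/ml RIVA, 1 µg/ml U-2932), RIVA and U-2932 cells were washed and plated at 3,000 cells/well. Pre-printed compound doses were 10/100 nM for RIVA and 10/1,000 nM for U-2932. Growth inhibition uses RealTime-Glo RLU relative to the untreated no-drug wells. The calculation is 1 − RLU/mean of 48 such wells per plate, with reads daily from day 3 after 1 h at 37°C.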
# [2] = tested on: RIVA; assay: as above; conditions: 177Lu-lilotomab satetraxetan 0 ug/ml
# How it was run: as §1
# [3] = tested on: U-2932; assay: growth inhibition by drug plus 177Lu-lilotomab satetraxetan (1 - RLU/untreated control) (fraction); higher = stronger inhibition; conditions: 177Lu-lilotomab satetraxetan 1 ug/ml
# How it was run: as §1
# [4] = tested on: RIVA; assay: as above; conditions: 177Lu-lilotomab satetraxetan 0.5 ug/ml
# How it was run: as §1
Structure (SMILES),"growth inhibition by drug alone ([1]; 10 nM, time (day): 3)","growth inhibition by drug alone ([1]; 10 nM, time (day): 4)","growth inhibition by drug alone ([1]; 10 nM, time (day): 5)","growth inhibition by drug alone ([1]; 10 nM, time (day): 6)","growth inhibition by drug alone ([1]; 1000 nM, time (day): 3)","growth inhibition by drug alone ([1]; 1000 nM, time (day): 4)","growth inhibition by drug alone ([1]; 1000 nM, time (day): 5)","growth inhibition by drug alone ([1]; 1000 nM, time (day): 6)","growth inhibition by drug alone ([2]; 10 nM, time (day): 3)","growth inhibition by drug alone ([2]; 10 nM, time (day): 4)","growth inhibition by drug alone ([2]; 10 nM, time (day): 5)","growth inhibition by drug alone ([2]; 10 nM, time (day): 6)","growth inhibition by drug alone ([2]; 100 nM, time (day): 3)","growth inhibition by drug alone ([2]; 100 nM, time (day): 4)","growth inhibition by drug alone ([2]; 100 nM, time (day): 5)","growth inhibition by drug alone ([2]; 100 nM, time (day): 6)","growth inhibition by drug plus 177Lu-lilotomab satetraxetan ([3]; 10 nM, time (day): 3)","growth inhibition by drug plus 177Lu-lilotomab satetraxetan ([3]; 10 nM, time (day): 4)","growth inhibition by drug plus 177Lu-lilotomab satetraxetan ([3]; 10 nM, time (day): 5)","growth inhibition by drug plus 177Lu-lilotomab satetraxetan ([3]; 10 nM, time (day): 6)","growth inhibition by drug plus 177Lu-lilotomab satetraxetan ([3]; 1000 nM, time (day): 3)","growth inhibition by drug plus 177Lu-lilotomab satetraxetan ([3]; 1000 nM, time (day): 4)","growth inhibition by drug plus 177Lu-lilotomab satetraxetan ([3]; 1000 nM, time (day): 5)","growth inhibition by drug plus 177Lu-lilotomab satetraxetan ([3]; 1000 nM, time (day): 6)","growth inhibition by drug plus 177Lu-lilotomab satetraxetan ([4]; 10 nM, time (day): 3)","growth inhibition by drug plus 177Lu-lilotomab satetraxetan ([4]; 10 nM, time (day): 4)","growth inhibition by drug plus 177Lu-lilotomab satetraxetan ([4]; 10 nM, time (day): 5)","growth inhibition by drug plus 177Lu-lilotomab satetraxetan ([4]; 10 nM, time (day): 6)","growth inhibition by drug plus 177Lu-lilotomab satetraxetan ([4]; 100 nM, time (day): 3)","growth inhibition by drug plus 177Lu-lilotomab satetraxetan ([4]; 100 nM, time (day): 4)","growth inhibition by drug plus 177Lu-lilotomab satetraxetan ([4]; 100 nM, time (day): 5)","growth inhibition by drug plus 177Lu-lilotomab satetraxetan ([4]; 100 nM, time (day): 6)"
Cn1c(=O)c(F)c(Nc2ccc(I)cc2F)c2c(=O)n(C[C@@H](O)CO)cnc21,0.14,0.135,0.0576,-0.0158,0.131,0.169,0.099,0.12,0.0885,0.0594,-0.0237,-0.205,-0.0966,-0.077,-0.161,-0.342,0.103,0.169,0.176,0.21,0.189,0.254,0.249,0.347,0.522,0.484,0.489,0.487,0.579,0.588,0.55,0.496
"Nc1ccccc1NC(=O)c1ccc(CNC(=O)OCc2cccnc2)cc1 [Entinostat (MS-275, SNDX-275)]",0.036,0.00325,0.00221,0.0268,0.833,0.861,0.874,0.887,-0.0286,-0.0282,-0.046,-0.113,0.288,0.217,0.174,0.114,0.053,0.0586,0.0668,0.217,0.855,0.89,0.908,0.928,0.486,0.568,0.585,0.591,0.604,0.62,0.628,0.595
O=c1[nH]cc(F)c(=O)[nH]1 [Adrucil (Fluorouracil)],0.0617,0.0194,0.0184,-0.211,0.0564,0.0179,0.00587,-0.153,-0.0691,-0.144,-0.384,-0.72,-0.6,-0.481,-0.493,-0.619,-0.0549,0.00352,0.0517,0.0335,0.0514,0.0854,0.184,0.275,0.421,0.521,0.54,0.555,0.398,0.483,0.493,0.512
O=C(/C=C/C#Cc1cccc(NS(=O)(=O)c2ccccc2)c1)NO [Oxamflatin],0.0723,0.054,0.00482,-0.0197,0.851,0.808,0.766,0.702,0.0849,0.0278,0.0468,0.0353,0.675,0.482,0.435,0.389,-0.0134,0.0236,0.0539,0.158,0.941,0.947,0.958,0.96,0.518,0.564,0.59,0.607,0.726,0.683,0.691,0.686
COc1cc2ncnc(Nc3cccc(Br)c3)c2cc1OC,0.0352,0.0294,-0.0462,-0.213,-0.0358,-0.00581,-0.044,-0.226,-0.0227,0.0203,-0.0662,-0.376,-0.0939,-0.0578,-0.0794,-0.167,-0.0269,-0.00153,0.00885,0.0642,-0.0997,0.0384,0.0191,0.0515,0.308,0.458,0.483,0.516,0.349,0.482,0.487,0.467
